Data reported in PubChem BioAssay (NCI).
This is part of a sample that, as a whole, favours compounds with a hit. Of some 79,000 tested, about 15% had one in any assay. Rule as the data show it: active = growth inhibition above about 70%; inactive = the rest.

What was measured:
[1] = NCI Yeast Anticancer Drug Screen. Data for the rad50 strain (AID 155);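 also: 0% = growth of vehicle-only cultures of the same strain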; settings: S. cerevisiae rad50 strain growth inhibition; at 50.0 µM; stronger effect = higher value
Outline: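 Yeast carrying a defined DNA repair defect were exposed to test compounds, and growth was compared with vehicle-treated controls to give percent inhibition.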

[2] = NCI Yeast Anticancer Drug Screen. Data for the mec2-1 strain (AID 157); settings: S. cerevisiae mec2-1 strain, at 50.0 µM, stronger effect = higher value
Outline: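 Growth inhibition is read against vehicle-treated controls after compound exposure of the mec2-1 yeast strain, which is defective in DNA damage repair or cell cycle control.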

[3] = NCI Yeast Anticancer Drug Screen. Data for the sgs1 mgt1 strain (AID 161);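 also: 0% = growth of cultures given vehicle only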; settings: S. cerevisiae sgs1 mgt1 strain, at 50.0 µM, stronger effect = higher value
Outline: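 Percent growth inhibition was derived by comparing compound-exposed mutant yeast with vehicle-exposed cultures. The strain carries alterations in DNA damage repair.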

[4] = NCI Yeast Anticancer Drug Screen. Data for the cln2 rad14 strain (AID 165);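 also: 0% = growth equal to vehicle treated cultures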; settings: S. cerevisiae cln2 rad14 strain, at 50.0 µM, stronger effect = higher value
Outline: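 Growth inhibition, relative to vehicle-treated controls, is the read-out. The test organism is a yeast strain with defined genetic alterations, cln2 rad14.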

[5] = NCI Yeast Anticancer Drug Screen. Data for the bub3 strain (AID 167); settings: S. cerevisiae bub3 mutant strain, at 50.0 µM, stronger effect = higher value
Outline: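 Compounds were applied to a genetically altered yeast strain carrying a cell-cycle control defect. Growth inhibition was scored against vehicle-treated controls.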

[6] = NCI Yeast Anticancer Drug Screen. Data for the mlh1 rad18 strain (AID 175); settings: S. cerevisiae mlh1 rad18 strain growth inhibition; at 50.0 µM; stronger effect = higher value
Outline: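 Cells of a genetically altered yeast strain, deficient in DNA damage repair, were treated with compound. Their growth was then compared with that of vehicle-treated cultures to give inhibition.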

Measured: growth inhibition

N#Cc1nc(C(O)c2ccccc2)oc1N (stereo not given)
inactive: [1] -6.75% | [2] 16.4% | [3] -7.05% | [4] 11.8% | [5] -10.3% | [6] -71.1%

Nc1nc(-c2ccc(S(=O)(=O)O)cc2)cc(=O)[nH]1
inactive: [1] -9.6% | [2] -4.5% | [3] -10.7% | [4] 17.2% | [5] -27.4% | [6] 16.5%

FC1(F)SC2c3ccccc3CC2C1(F)F (stereo not given)
inactive: [1] 20.4% | [2] 6.15% | [3] 7.75% | [4] -47.2% | [5] 8.35% | [6] 9.95%

Cc1cc(N=[N+]=[N-])c2ccc(Cl)cc2n1
inactive: [1] -8.15% | [2] 1.05% | [3] -5.55% | [4] -47% | [5] 8.55% | [6] 33.1%

Cc1ccc(/S(Cc2ccccc2)=N\S(=O)(=O)c2ccc(C)cc2)cc1 (stereo not given)
inactive: [1] -40.2% | [2] -36% | [3] -60.9% | [4] -13.3% | [5] -27.8% | [6] -33.1%

CCOC(=O)C1CCN(S(=O)(=O)c2ccccc2)CC1
inactive: [1] 3.4% | [2] -7.3% | [3] 11.8% | [4] -38.1% | [5] 18.6% | [6] -6.15%

CC(CCC(=O)O)(CCC(=O)O)C(=O)O
inactive: [1] 4.2% | [2] 3.85% | [3] -0.8% | [4] -15.6% | [5] 3.7% | [6] -1.9%

O=C1NC2(CCCC2)C(=O)NC12CCCC2
inactive: [1] -21.1% | [2] -22.1% | [3] -1.45% | [4] -13.2% | [5] -26.2% | [6] 1.35%

CC1(C)COC(c2ccc(Cl)cc2)OC1
inactive: [1] 16.6% | [2] 14.6% | [3] 4.3% | [4] -12.5% | [5] 19.5% | [6] 26.1%

O=C(O)C1COCOC1c1ccccc1 (stereo not given)
inactive: [1] -1.6% | [2] -10.3% | [3] 3% | [4] -14.9% | [5] -4.05% | [6] 6.9%

NC(CCC1CCCCC1)C(=O)O (stereo not given)
inactive: [1] -7.75% | [2] 6.8% | [3] 0.5% | [4] -3.65% | [5] 22.6% | [6] 3.7%

CC(C)N(C(=O)c1cccc([N+](=O)[O-])c1)C(C)C
inactive: [1] 14.6% | [2] 11.2% | [3] 7.5% | [4] -30.9% | [5] -4.1% | [6] 15.8%

CC(=Nc1cccc(C(F)(F)F)c1)c1c(O)cc(C)oc1=O
inactive: [1] 9.25% | [2] 14.8% | [3] 24.9% | [4] 11.7% | [5] 28.2% | [6] 35.1%

O=C(c1ccccc1)C1(c2ccccc2)C(C(=O)c2ccccc2)(c2ccccc2)S1(=O)=O (stereo not given)
inactive: [1] -19.8% | [2] -13.5% | [3] -8.05% | [4] -38.8% | [5] -6.6% | [6] -15.3%

C/C(=C/C(C)C)C(C)(C#N)C(N)=O (stereo not given)
inactive: [1] 8.75% | [2] 5.8% | [3] 1.2% | [4] 8.25% | [5] 8.75% | [6] 4.35%

O=c1[nH]c2cc3[nH]c4ncccc4c(=O)c3cc2[nH]1
inactive: [1] -3.7% | [2] 0.15% | [3] -22.7% | [4] 8.15% | [5] -1.15% | [6] 21.3%

S=C(S)NC1CCN(Cc2ccccc2)CC1
inactive: [1] 56.4% | [2] 30.6% | [3] 49% | [4] 48% | [5] 61.5% | [6] 26.1%

CC(C)(C)C(=O)O[C@H]1C=C[C@@H](O)[C@@H]2[C@H]1[C@@H]1C=C[C@H]2C1
inactive: [1] 28.1% | [2] 41.6% | [3] 66.8% | [4] 11.6% | [5] 55.9% | [6] 53.5%

CS/C1=C(\c2ccc(C)cc2)N(c2ccccc2)C(=O)C(=O)N(c2ccccc2)/C(c2ccc(C)cc2)=C(/SC)SS1
inactive: [1] 12.2% | [2] -27.1% | [3] 2.9% | [4] 3% | [5] 8% | [6] 12.5%

OC(CBr)(c1ccccc1)c1ccccc1
inactive: [1] 13.5% | [2] 23.4% | [3] 19.9% | [4] 31.3% | [5] 7% | [6] 24.1%

COc1cc(C(c2ccc(N(Cc3ccccc3)Cc3ccccc3)cc2NC(C)=O)c2ccc(N(Cc3ccccc3)Cc3ccccc3)cc2NC(C)=O)ccc1O
inactive: [1] 2.75% | [2] 2.05% | [3] -11.4% | [4] -8.2% | [5] -5.1% | [6] 38.2%

O=CC(O)C(O)C(O)C(O)C(=O)O.O=CC(O)C(O)C(O)C(O)C(=O)O.[NH-]C1CCCCC1[NH-].[Pt+2] (stereo not given)
inactive: [1] -7.65% | [2] -9.8% | [3] 8.2% | [4] 4.25% | [5] 6.35% | [6] -41%

O=C(NCC(F)(F)C(F)(F)C(F)(F)C(F)(F)C(F)(F)C(F)(F)C(F)(F)F)Oc1ccccc1
inactive: [1] 39.2% | [2] 3.3% | [3] 26.7% | [4] 9.45% | [5] -2.05% | [6] 3.35%

CNC(=O)CC(=O)NC
inactive: [1] -20.4% | [2] -9.55% | [3] -16.9% | [4] 6.15% | [5] 8.2% | [6] -10.1%

O=C(Nc1cccc(Cl)c1)OC1C=CCC1 (stereo not given)
inactive: [1] 3.4% | [2] 1.75% | [3] 2.65% | [4] -20.1% | [5] -2.15% | [6] -15.5%

O=C(NCCN1CCOCC1)c1ccc(C(=O)NCCN2CCOCC2)cc1
inactive: [1] 35% | [2] 22.9% | [3] 32.6% | [4] 17.5% | [5] 1.6% | [6] 33.9%

N#C/C(=C\n1c(=S)[nH]c2ccc([N+](=O)[O-])cc21)c1cccc(Cl)c1
inactive: [1] -25.2% | [2] -13.9% | [3] -34.1% | [4] 3.75% | [5] -2.45% | [6] -11.2%

COc1ccc(NC(=O)N2CC3CCN2CC3)cc1
inactive: [1] -7.95% | [2] -10.8% | [3] -12.2% | [4] -21.9% | [5] -12.7% | [6] -16.2%

CCOC1(OCC)CCC2(CC1)c1ccccc1-c1ccccc12
inactive: [1] 9.5% | [2] 15.8% | [3] 2.95% | [4] 1.15% | [5] -7.45% | [6] 14.8%

N/C=N/OC(=O)c1ccccc1
inactive: [1] 11.5% | [2] 14.4% | [3] 11.8% | [4] 4.7% | [5] 0.5% | [6] 8.25%

CN(C)c1nc(N(C)C)nc(N(C)C=O)n1
inactive: [1] -4.9% | [2] -21.9% | [3] -30.7% | [4] -2.85% | [5] -27.6% | [6] -5.55%

CC(=O)Nc1c([N+](=O)[O-])cc(C2CCCCC2)cc1[N+](=O)[O-]
inactive: [1] -8.05% | [2] -7.25% | [3] 4.25% | [4] -34.5% | [5] 23.2% | [6] -9.85%

Cc1ccc(S(=O)(=O)OC[C@H]2CC=CC[C@@H]2COS(=O)(=O)c2ccc(C)cc2)cc1
inactive: [1] -18.6% | [2] 31.6% | [3] 0.6% | [4] -29.6% | [5] 3.2% | [6] -6.1%

NS(=O)(=O)/C=C(\Cl)c1ccccc1
inactive: [1] 1.7% | [2] 2.15% | [3] 2.95% | [4] -16.6% | [5] 12.2% | [6] -0.55%

COc1ccc(Cl)cc1NC(=O)CC(C)=O
inactive: [1] -9.9% | [2] -12.2% | [3] 3.45% | [4] 6.45% | [5] -3.2% | [6] -5.95%

COc1ccc2[nH]c(C)cc2c1CN
inactive: [1] -0.65% | [2] -14.3% | [3] 15.1% | [4] -24.9% | [5] -20.2% | [6] 26.4%

COc1ccc(/C=C(/NC(=O)c2ccccc2)C(=O)O)c(OC)c1C
inactive: [1] 2.4% | [2] 0.45% | [3] 1.3% | [4] -66% | [5] -17.2% | [6] -7.65%

Cc1ccc2ncccc2c1
inactive: [1] -2.75% | [2] -18.1% | [3] 1.8% | [4] -12.4% | [5] 3.9% | [6] -6.45%

O=C(N/N=C/c1ccccc1Cl)c1ccccc1
inactive: [1] -19.4% | [2] -1.25% | [3] -5.3% | [4] -7.55% | [5] -4.05% | [6] -9.6%

COC(=O)N/N=C(/C)c1ccco1
inactive: [1] 8.75% | [2] 27.9% | [3] 3.55% | [4] 1.55% | [5] 14.8% | [6] 16.2%
